# Compound activity (PubChem)
# Shown are actives, neighbours in structure and some others; about 6.3% of the full set was active somewhere.
# ATXN2 expr inh: ATXN2 expression inhibition. HEK-293 ATXN2-luciferase reporter, luminescence, 24 h. Potency, µM (top dose mostly 57 µM), inactives show at the top dose activity change, negative = inhibition, actives largely listed as inhibitors. actives 0.72% (n = 360,000). AID 1745845; also: % is scaled to controls: 0 for no effect and ±100 for the full control effect; nearly all actives have a fitted effect of over 55% in size
#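 qHTS (up to 57 uM final) was run with 24 h compound exposure of reporter cells at 37 °C. Each well was multiplexed: SteadyGlo luminescence measured ATXN2-luciferase expression after a fluorogenic Gly-Phe-AFC viability readout (25 uM final).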
# RORg inh: inhibitors of mouse ROR gamma transcriptional activity; Potency, µM (top dose mostly 53.6 µM), for the others: top-dose activity change, negative = inhibition, most hits filed as inhibitors; AID 2551; P51450; actives 5.4% (n = 310,000); Drosophila S2 Gal4-RORgamma UAS-luciferase reporter, 20 h; also: % is scaled to controls: 0 for no effect and ±100 for the full control effect; nearly all actives have a fitted effect of over 60% in size
# Target sequence (P51450 whole entry, looked up, the tested form may be a part): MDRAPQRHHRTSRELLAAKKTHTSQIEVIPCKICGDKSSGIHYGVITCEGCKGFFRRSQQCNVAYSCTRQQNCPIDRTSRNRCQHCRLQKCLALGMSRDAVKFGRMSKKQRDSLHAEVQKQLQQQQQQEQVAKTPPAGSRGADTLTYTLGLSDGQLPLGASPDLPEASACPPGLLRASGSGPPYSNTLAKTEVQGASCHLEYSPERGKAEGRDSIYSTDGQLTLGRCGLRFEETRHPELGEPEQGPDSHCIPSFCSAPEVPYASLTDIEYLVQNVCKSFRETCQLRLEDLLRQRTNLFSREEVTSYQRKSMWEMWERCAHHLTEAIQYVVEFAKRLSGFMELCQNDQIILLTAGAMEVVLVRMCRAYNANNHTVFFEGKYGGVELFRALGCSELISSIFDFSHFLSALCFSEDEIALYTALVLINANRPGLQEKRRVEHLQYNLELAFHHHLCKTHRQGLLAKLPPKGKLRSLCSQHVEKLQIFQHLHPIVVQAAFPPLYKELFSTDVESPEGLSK
#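 Drosophila S2 cells stably expressing Gal4-DBD/mouse RORγ fusion under metallothionein promoter plus UAS-luciferase; compound 1 h, then 700 uM CuSO4 induction for 20 h at ambient temperature; inhibition read as reduced luminescence.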
# TGFb inhibitor: TGF-b pathway inhibition; HepG2 CAGA-GFP TGF-b/SMAD3 reporter, GFP fluorescence, 18 h; TGF-beta stimulated, 500 pg/mL final; Potency, µM (top dose mostly 46.1 µM), for inactives: at the highest dose activity, negative = inhibition, hits mostly inhibitors; actives 1.2% (n = 410,000); also: % is scaled to controls: 0 for no effect and ±100 for the full control effect; nearly all actives have a fitted effect of over 65% in size
#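 Cell-based qHTS in HEPG2 carrying a CAGA-GFP Smad reporter; compounds added before 500 pg/mL final TGF-beta, 18 h incubation at 37 degrees C, GFP fluorescence quantified per cell by imaging cytometry.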
# HepG2 viability: counter-screen for TGF-b inhibitors: cytotoxicity in HepG2 cells; HepG2 CAGA-GFP viability, ATP luminescence, 18 h; Potency, µM (top dose mostly 46.1 µM), for the others: at the top dose activity change, negative = cytotoxicity, actives largely listed as cytotoxic; actives 0.76% (n = 410,000)
#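 CellTiter-Glo luminescence gave cytotoxicity after 18 hours at 37 degrees C. The cells were HepG2 CAGA-GFP in 1% FBS DMEM, stimulated with 500 pg/mL TGF-beta after compound addition. %Activity was normalised to no-cell wells (complete cell-killing) and DMSO (no toxicity), and curves were fitted and classified.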
# ATXN viability: reduces viability in counter-screen for ATXN expression inhibitors. S2 cells (HEK-293 line with an ATXN2-luciferase reporter) viability, CellTiter-Fluor protease fluorescence, 24 h. Potency, µM (series often up to 56.7 µM), actives largely listed as cytotoxic. actives 0.49% (n = 400,000). AID 651635; also: nearly all actives have a fitted effect of over 40% in size
# Gal4-VP16 FLuc: inhibits Gal4-VP16 luciferase reporter, ROR gamma counter-screen. Drosophila S2 Gal4-VP16 UAS-luciferase, luminescence, 20 h. Potency, µM (highest dose often 53.6 µM), for the others: at the highest dose activity, negative = inhibition, most hits filed as inhibitors. actives 3.5% (n = 310,000);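 also: Gal4-VP16 expression switched on by copper sulfate through the metallothionein promoter; % is scaled to controls: 0 for no effect and ±100 for the full control effect; nearly all actives have a fitted effect of over 50% in size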
# Numbers without * were called inactive; i = inactive; ? = inconclusive; . = no result given; [ ] = another dose, or the depositor's remark. Calls follow the shape of the dose curve; as a rule, active = well fitted curve in the direction sought with a large enough effect; inconclusive = small, poorly fitted or top-dose-only effect, or another doubt; inactive = no such curve, though single readings can be large; an effect the other way counts as inactive or inconclusive. Potency is read from the fitted curve at half-maximal effect.
SMILES,ATXN2 expr inh,RORg inh,TGFb inhibitor,HepG2 viability,ATXN viability,Gal4-VP16 FLuc
COc1ccc2[nH]c3c(N4CCN(Cc5ccc6c(c5)OCO6)CC4)ncnc3c2c1,28.2µM*,38.5%,?,-43.8%,?,?
COc1ccc(/C=N/NC(=O)c2ccn[nH]2)cc1COc1ccc(Cl)cc1Cl,-4.7%,?,14.1µM*,-41.0%,i,6.0%
CCOC(=O)N1CCN(Cc2cc(Cl)c3cccnc3c2O)CC1,3.55µM*,0.126µM*,?,-18.7%,?,0.0891µM*
COc1cccc(-c2csc(N3CCN(C(=S)Nc4cccc(C)c4)CC3)n2)c1,.,7.08µM*,-4.6%,5.0%,?,3.16µM*
S=c1[nH]c2cc(-c3ccccc3)ccc2o1,18.2%,10µM*,0.6%,-4.8%,i,12.6µM*
CCOc1ccc(C(=O)N2CCN(Cc3cc(=O)n4nc(-c5ccccc5Cl)sc4n3)CC2)cc1,11.6%,.,-12.4%,-0.7%,i,.
Cc1cccc(OCC(=O)Nc2ccc3nc(SCc4ccccc4)sc3c2)c1,2.4%,.,-6.2%,6.1%,i,.
CCOC(=O)C(C(=O)OCC)c1cc(Br)c2noc3c2c1C(=O)c1ccccc1-3,11.2µM*,?,6.31µM*,-52.8%,20µM*,?
Cc1cccc(NC(=O)C2CCC(CNS(=O)(=O)c3ccc4c(c3)CCCC(=O)N4)CC2)c1C (stereo not drawn),-16.8%,.,-25.7%,-18.9%,i,.
Cc1nnc(NC(=O)c2ccccc2NC(=O)c2ccccc2)s1,.,17.8µM*,-20.0%,-20.7%,i,-16.8%
CCC(=O)N1CCc2cc(S(=O)(=O)NCCC(=O)Nc3ccc(OC)c(OC)c3)ccc21,5.7%,.,45.2%,17.4%,i,.
Cc1[nH]n(-c2cccc([N+](=O)[O-])c2)c(=O)c1-c1ccccc1,.,?,?,-22.2%,i,-3.8%
CC(C)CC1C(=O)N(Cc2cn(CC3CCCCC3)nn2)CCS(=O)(=O)N1Cc1ccc(-c2ccc(Cl)c(Cl)c2)cc1 (stereo not drawn),-4.7%,.,-28.1%,-19.1%,?,.
O=C(c1cccc(N2CCCC2=O)c1)N1CCC(Oc2cccc(CN3CCN(c4ccccn4)CC3)c2)CC1,.,.,.,.,14.1µM*,.
COc1ccc(OC)c(CN2CCCC(c3nc(-c4ccncc4)ncc3-c3ccccc3C)C2)c1 (stereo not drawn),.,.,.,.,i,.
Cc1ccc(Cc2c(-c3ccc(F)cc3)nc3c(C)cc(Br)cn23)cc1,-16.6%,.,12.6µM*,-61.8%,?,.
CC1(C)Cc2c(sc3[nH]c(=S)n(Cc4ccco4)c(=O)c23)CO1,?,1µM*,-13.7%,-35.6%,i,1.41µM*
CC(C)(CO)NC(=O)c1cnn(-c2nccc(-c3ccc4c(c3)OCO4)n2)c1C1CC1,.,.,.,.,i,.
CSc1ccc(/C=N/NC(=O)c2cccc(O)c2)cc1,50.3%,-39.6%,13.2%,-61.6%,?,2.24µM*
C[C@@H]1CC[C@]2(C(=O)O)CC[C@]3(C)C(=CCC4[C@@]5(C)C[C@@H](O)[C@H](O)[C@@](C)(CO)C5CC[C@]43C)C2[C@H]1C (stereo partly drawn),.,-34.5%,.,.,.,17.8µM*
Cc1ccccc1NC(=S)NNc1ncc(C(F)(F)F)cc1Cl,-2.5%,3.0%,-8.7%,-23.0%,i,3.5%
Cc1cc(C)cc(NC(=S)N2CCN(c3ncccn3)CC2)c1,.,14.1µM*,1.7%,0.2%,i,?
S=C(NC1CCCCC1)N(CCc1ccccc1)CCc1ccccc1,.,10µM*,-21.0%,-27.6%,i,10µM*
COc1cc(=O)n2c(c1C(=O)N(C)Cc1nonc1C)CCN(Cc1ccc(C)cc1C)CC2,.,.,.,.,i,.
COCc1c(C(=O)N2CCN(c3ccccc3)CC2)cnn1-c1nccc(-c2ccco2)n1,.,.,.,.,i,.
SMILES,ATXN2 expr inh,RORg inh,TGFb inhibitor,HepG2 viability,ATXN viability,Gal4-VP16 FLuc
COc1ccc(C(=O)N2CCC[C@@]3(CCN(c4ccccc4)C3)C2)cc1,.,25.3%,.,.,.,-11.5%
O=C(NCCN1Cc2ccccc2OC(c2ccsc2)C1)c1ccc2[nH]ccc2c1 (stereo not drawn),.,.,.,.,i,.
CCCCc1ccc(NC(=O)OC)cc1,13.3%,-6.8%,18.0%,9.3%,i,0.2%
CCOC(=O)c1c(CC(C)C)csc1NC(=O)C(C)C,-8.9%,20.1%,-13.1%,-38.2%,i,2.6%
CNC(=S)N/N=C/c1ccc2c(c1)OCCO2,.,?,0.6%,-1.2%,?,0.631µM*
CCOc1ccccc1N1CCN(C2=C(NS(=O)(=O)c3cccs3)C(=O)c3ccccc3C2=O)CC1,-20.4%,0.0%,17.8µM*,-31.9%,i,-1.7%
CCOc1cccc(/C=N/NS(=O)(=O)c2ccc(C)c([N+](=O)[O-])c2)c1O,-2.9%,?,-2.2%,-15.0%,i,3.16µM*
CCOc1ccc(NC(=O)COc2ccc(C(=O)NCCc3ccccc3)cc2)cc1,-3.1%,-22.7%,13.0%,2.4%,.,-9.2%
CSCCC(=O)NC1CCCN(CCc2ccccc2)C1 (stereo not drawn),4.4%,-13.6%,1.3%,0.4%,i,-16.0%
N#Cc1ccccc1OCC(=O)N1CCN(c2ccccc2F)CC1,9.4%,.,-2.3%,1.0%,?,.
Cc1ccc2c(c1)C/C(=C/c1ccc(N(C)C)cc1)C2=O,.,.,14.7%,-20.9%,.,.
C=CC(=O)N1C/C(=C/c2ccc(Cl)cc2)C(=O)/C(=C\c2ccc(Cl)cc2)C1,2.82µM*,.,2.24µM*,5.01µM*,0.891µM*,.
NNC(=O)c1cc2ccccc2cc1NS(=O)(=O)c1ccccc1,-22.4%,20µM*,-16.6%,5.0%,?,?
Cc1ccc(Cn2ncc3c(NN)ncnc32)cc1,?,12.6µM*,?,-53.9%,i,?
CC1CCN(S(=O)(=O)c2ccc(C(=O)Nc3nnc(-c4ccccn4)o3)cc2)CC1,-16.5%,-0.6%,-5.3%,-39.5%,i,-14.2%
O=C(CC[C@H]1O[C@@H](n2cnc3c(NC(=O)c4ccccc4)ncnc32)[C@H](O)[C@@H]1O)NCc1ccc(OC(F)(F)F)cc1,-8.4%,.,-0.4%,-24.5%,i,.
Cc1nc(NC(=S)NC(=O)c2cncc(Br)c2)ccc1Br,-5.0%,-44.9%,14.1%,-6.6%,?,1.3%
NC(CCC(=O)NC(CS)C(=O)NCC(=O)O)C(=O)O (stereo not drawn),5.0%,.,9.8%,-2.5%,i,.
